# Data from PubChem BioAssay AID504329 (Southern Research Specialized Biocontainment Screening …, 2011).
# Values joined by “and” are separate entries in the source; they are usually repeats but may differ in a detail not shown here. Identical values can stand only once. Screen size: about 340,000 compounds; about 1,000 (0.29%) were called active. Not all results are given here. Potency and affinity values are given separately. A number with no mark means an inactive call. Cut-off read from the data, not from the text of the source: inconclusive = inhibition above about 27% without an active follow-up result; inactive = below that.
# Experiment: NS1A inhibition, H1N1 influenza, cell based functional assay (AID 504329)
# Details: percent inhibition, at 12.5 µM, stronger effect = higher value
row,SMILES,inhibition
1,CCOC(=O)C1=C(C)Nc2ncnn2C1c1ccc(N(C)C)cc1 (stereo not given),6.88% and -12.7%
2,O=C(O)c1ccc(Nc2nc(-c3ccccc3)nc3ccccc23)cc1,-15.2%
3,Cc1ccc2nc(-c3ccc(NC(=O)COC(=O)c4ccco4)cc3)sc2c1,-4.32%
4,COc1ccc(N(CC(=O)NC2CCCCC2)S(=O)(=O)c2cccnc2)cc1,-1.53%
5,CC(C)n1cnnc1SCC(=O)NC(=O)c1ccccc1,-13.7%
6,O=C(CSc1nc(=O)n(CCCN2CCOCC2)c2c1CCC2)Nc1ccc(F)cc1F,0.02%
7,CCOC(=O)c1cnc(N2CCN(c3ccccc3)CC2)[nH]c1=O,-0.51%
8,CCOC(=O)c1cnc(Cc2ccccc2)[nH]c1=O,-2.72%
9,O=C(c1cccc(N2C(=O)C3C4C=CC(C4)C3C2=O)c1)N1CCN(c2ccc(F)cc2)CC1 (stereo not given),-2.51%
10,COC(=O)c1ccc(NC(=S)N2CCC(C(N)=O)CC2)cc1,-11.5%
11,O=C(O)c1ccccc1P(=O)(c1ccccc1)c1ccccc1,7.4%
12,O=C(O)c1ccccc1C(=O)O,3.33%
13,O=C(NCc1ccco1)/C(=C/c1ccc([N+](=O)[O-])cc1)NC(=O)c1ccco1,-2.93%
14,Cc1ccc(CN2CCN(Cc3cn(C(C)C)c4ccccc34)CC2CCO)o1 (stereo not given),14.6%
15,Cc1sc2nc(SCC(=O)Nc3cccc(C(=O)O)c3)[nH]c(=O)c2c1C,-8.26%
16,CCOC(=O)C1CCN(C(=O)CCNS(=O)(=O)c2cc(Br)cnc2N)CC1,-2.4%
17,CCOC(=O)C1=C(C)N=c2s/c(=C/c3cccc([N+](=O)[O-])c3O)c(=O)n2C1c1ccc(OC)cc1OC (stereo not given),22.2%
18,CCOC(=O)C1=C(C)N=c2s/c(=C/c3cccc([N+](=O)[O-])c3O)c(=O)n2C1c1cc(OC)c(OC)c(OC)c1 (stereo not given),20.1%
19,CCc1ccc(C(=O)C(C)OC(=O)CNS(=O)(=O)c2ccc(C)cc2)cc1 (stereo not given),-0.69%
20,COc1ccc(C=C2C(=O)c3ccccc3C2=O)cc1O,16.6%

row,SMILES,inhibition
1,COc1cc(C=C2C(=O)c3ccccc3C2=O)ccc1O,-20.5%
2,CCn1c(C)nc2cc(C(=O)NN=Cc3ccccc3OC(F)F)ccc21,-6.28%
3,CCCN1CCC(=O)N(CCOc2ccccc2)CC1,-8.48%
4,CC(C)CN1CCC(=O)N(CCOc2ccccc2)CC1,2.95%
5,Cc1ccc(-n2c(O)c(C=NC3CCS(=O)(=O)C3)c3ccccc3c2=O)c(C)c1 (stereo not given),9.46%
6,c1ccc(CSc2ccc(-c3ccccn3)nn2)cc1,-2.51%
7,c1ccc(CSc2ccc(-c3cccnc3)nn2)nc1,-9.97%
8,c1cncc(CSc2ccc(-c3cccnc3)nn2)c1,0.64%
9,Clc1ccc(-c2ccc(SCc3ccccn3)nn2)cc1,0.43%
10,O=C(CSc1ccc(-c2ccccn2)nn1)c1ccc(F)cc1,-9.8%
11,O=C(CSc1ccc(-c2ccccn2)nn1)c1ccc([N+](=O)[O-])cc1,27.3%
12,Cc1onc(-c2ccc(Cl)cc2Cl)c1-c1csc(N/N=C/c2ccccc2)n1,-21.5%
13,CN(C(=O)c1ccc(NC(=O)Cc2cccc(NC(=O)C3CCCN(C(=O)C4CCCCC4)C3)c2)cc1)C1CCCC1 (stereo not given),-1.36%
14,CCS(=O)(=O)N1CCN(S(=O)(=O)c2ccc(S(=O)(=O)NC3CC3)cc2)CC1,7.16%
15,Cc1ccc(NC(=O)COc2ccc(C(=O)c3ccccc3)cc2)c(O)c1,8.15%
16,CCNC(=S)N1CCN(c2ccccc2OCC)CC1,0.76%
17,Cc1ccc(CN2CCNC(=O)C2CC(=O)NCCCn2ncc3ccccc32)o1 (stereo not given),-1.25%
18,CCO[C@H]1OC(C(=O)N2CCN(Cc3ccc4c(c3)OCO4)CC2)=C[C@@H](C2CCCCC2)[C@@H]1CCCO,8.35%
19,CC(C)N(Cc1nc(-c2ccc(Cl)cc2)no1)Cc1nccn1C,-7.64%
20,CCOC(=S)SCc1cn2cccc(C)c2n1,4.77%

row,SMILES,inhibition
1,CNc1ccc(Oc2nc([N+](=O)[O-])nn2C)cc1,-2.73%
2,Fc1ccc(/C=N/n2cnn(Cc3ccccc3Cl)c2=S)cc1,-7.06%
3,O=C(CCCc1ccccc1)Nc1nncs1,0.92%
4,O=S(=O)(NCC1COc2ccccc2O1)c1ccc2ccccc2c1 (stereo not given),1.74%
5,Cn1c(/C(C#N)=C(\O)c2cccc(F)c2)nc2ccccc21,0.62%
6,Cc1nc2sccn2c(=O)c1S(=O)(=O)N1CCN(c2cccc(C(F)(F)F)c2)CC1,3.59%
7,CCN1CCCC1CNC(=O)c1ccc2c(c1)NC(=O)/C(=C\c1ccc(C)cc1)S2 (stereo not given),21.9%
8,COc1ccc(/C=C2/Sc3ccc(C(=O)NCCCN4CCOCC4)cc3NC2=O)cc1OC,9.94%
9,O=C(NCC1CCCN1S(=O)(=O)c1cccs1)c1ccccc1F (stereo not given),-4.78%
10,CC(=O)Nc1ccc(S(=O)(=O)N2CCN(c3ccc(C)c(Cl)c3)CC2)cc1,-15.9%
11,O=[N+]([O-])c1nn(-c2ccc3c(c2)OCCO3)n(O)c1=NC1CCCC1,15.3%
12,O=[N+]([O-])c1nn(-c2ccccc2)[n+]([O-])c1N1CCN(c2ccccc2)CC1,0.82%
13,O=[N+]([O-])c1nn(-c2ccc3c(c2)OCCO3)n(O)c1=NC1CCCCC1,9.84%
14,CN=c1c([N+](=O)[O-])nn(-c2ccc3c(c2)OCCO3)n1O,2.75%
15,C/C=C(\C)CN1CCN(c2ccccc2)CC1,-6.09%
16,COc1cccc2c(Cl)c(CC=C(Cl)Cl)c(C)nc12,8.95%
17,CCN(CC)CC(O)Cn1c(C)c(-c2ccccc2)c2cc([N+](=O)[O-])ccc21 (stereo not given),27.4%
18,O=[N+]([O-])c1ccc2c(c1)c(-c1ccccc1)nc1nncn12,-1.91%
19,O=[N+]([O-])c1ccc(-[n+]2c(-c3ccccc3)cc(-c3ccccc3)cc2-c2ccccc2)cc1,0.94%
20,CC(C)n1c2ccccc2c2cc([N+](=O)[O-])ccc21,3.2%
